The text below walks through data of PubChem BioAssay (NCI).

About 83,000 compounds went through this panel and 20% of them were active in at least one assay; those are over-represented in the sample as a whole.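 Each cell line was grown in a 96-well plate and treated with one concentration of compound for 48 hours. Values below 10 were considered active.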 A number with no mark means an inactive call. Activity calls are given as the source filed them.

The experiment concerns OVCAR-5 ovarian. Kind of experiment: NCI-60 one-dose screen, 48 h (100 = growth as untreated, 0 = no growth, -100 = all killed). The following applies: 10 µM unless noted. The procedure: Growth inhibition of the OVCAR-5 human tumor cell line is measured as a screen for anti-cancer activity. Cells are grown in 96 well plates and exposed to the test compound for 48 hours. Compounds are tested at a single concentration, which is 10^-5 M for most compounds. The reported endpoint is percent growth (GI% or GIPRCNT), where numbers from 0 - 100% represent growth inhibition, and numbers from -100% - 0 represent cell death. For example, a value of 40 represents 60% growth inhibition. A value of 0 means no net growth occurred over the course of the experiment. A value of -40 indicates 40% of cells at the beginning of the experiment died by the end of the experiment. A value of -100 means all cells are dead at the end of the experiment.
NCI-60 Human Tumor Cell Lines Screen was performed using the standard one-dose NCI protocol, which is described in more detail at https://dtp.cancer.gov/discovery_development/nci-60/default.htm.
Compounds with GIPRCNT values below 10 were considered active. Activity score was based on GIPRCNT using the following formula: […]
Score is 0 for GIPRCNT values of 100 or above, 50 for GIPRCNT values of 0, and 100 for GIPRCNT values of -100.
`CC1CN1CCCCN1CC1C` (stereo not given): the growth is 102%.
Next, `CCC1CC(O)c2c(O)c3c(c(O)c2C1O)C(=O)c1cccc(O)c1C3=O` (stereo not given) (tested in a mixture with another compound): -78.2% (active); `COc1cc2c(cc1OCCCCCn1c(-c3ccco3)nc3ccccc31)N=C[C@@H]1CCCN1C2=O`: 7.02% (active); `COC(=O)C1OC(Oc2ccc(N(CCCl)CCCl)cc2)C(OC(C)=O)C(OC(C)=O)C1OC(C)=O` (stereo not given): 90.4%.
Consider `CCOC(=S)S[C@H]1C[C@@H]2[C@H](CC[C@]3(C)C(=O)CC[C@@H]23)[C@@]2(C)CCC(=O)C=C12`, for which the growth was 102%.
Next, `CS(=O)(=O)CCN1CC2CCCC(C2)C1`: 102%; `C[C@]12CC[C@@H]3c4ccc(Oc5nc(N6CC6)nc(N6CC6)n5)cc4CC[C@H]3[C@@H]1CCC2=O`: 101%; `Cc1cc(C)c(CBr)c(C)c1`: 96.6%.
In the case of `CN1CCCCC1C(C)(O)c1ccccc1` (stereo not given), the growth was 94.2%.
Next, `COc1ccc2nc(NC(=O)COc3cc(/C=C\c4cc(OC)c(OC)c(OC)c4)ccc3OC)sc2c1`: 71.6%; `CC(C)(C)C(=O)OCOP(=O)(OCOC(=O)C(C)(C)C)C1CCCN(O)C1=O` (stereo not given): 32.5%.
For the compound `O=C1C2CCC1C(N1CCCC1)CC2` (stereo not given), the growth was 101%.
Take `CC(=O)OC1CCC2(C)C(CCC3C2CC(=O)C2(C)C3CC(Sc3ccc(N(CCCl)CCCl)cc3)C2C(C)=O)C1` (stereo not given): the growth is 95.6%.
As for `CNC(=O)Oc1ccc(N(C)C)cc1C(C)C`, the growth is 99.8%.
With `Cn1cc(C=O)c2nccnc21`, the growth was 120%.
Consider `COC(=O)[C@@H](C)C[C@H](Cc1ccccc1)NC(=O)c1csc([C@@H](C[C@H](C(C)C)N(C)C(=O)[C@@H](NC(=O)[C@H]2CCCCN2C)c2ccc(F)cc2)OC(C)=O)n1`, for which the growth is 20.7%.
Next, `CN(CCCCN(C)CCOS(C)(=O)=O)CCOS(C)(=O)=O`: 97.6%; `O=C1CN=C(c2ccc(Cl)cc2)c2sccc2N1`: 104%; `COc1ccc(N(CC(=O)NCCC[Te]c2ccccc2)C(=O)CNC(=O)OC(C)(C)C)cc1`: 22%.
As for `CCOC(=O)C(Cc1ccc(N(CCCl)CCCl)cc1)NC(=O)C(CC(C)C)NC(C)=O` (stereo not given), the growth was 36.8%.
On to `C/C(=C\c1cc(C(F)(F)F)nn1CCNC(=O)OC(C)(C)C)[C@@H]1C[C@@H]2O[C@]2(C)CCC[C@H](C)[C@H](O)[C@@H](C)C(=O)C(C)(C)[C@@H](O)CC(=O)O1`, for which the growth is 68.7%.
Next, `COc1cc(NC(C)CCCNC2CN3CCC2CC3)c2ncccc2c1` (stereo not given): 92.8%; `CC(C)=CC1C(C(=O)OCc2cccc(Oc3ccccc3)c2)C1(C)C` (stereo not given): 101%.
For the compound `CC[C@H](C)[C@H](NC(=O)[C@H]1CCCCN1C)C(=O)N(C)[C@H](C[C@@H](O)c1nc(C(=O)N[C@@H](Cc2ccccc2)C[C@H](C)C(=O)O)cs1)C(C)C`, the growth was 101%.
Next, `C=CC12CCN(CC1)C(C(O)c1ccnc3ccc(OC)cc13)C2` (stereo not given): 88.4%; `CCC1(C(C)C)C(=O)NC(=S)NC1=O`: 102%.
Next, `COc1cc(C=Nc2cccc(Br)c2)ccc1N(CCCl)CCCl`: 85.6%.
With `C[n+]1c(/C=C/c2ccc(N(CCCl)CCCl)cc2)sc2ccccc21`, the growth was 103%.
Turning to `COC(=O)[C@@H](C)C[C@H](Cc1ccccc1)NC(=O)c1nc([C@@H](C[C@H](C(C)C)N(C)C(=O)[C@@H](NC(=O)[C@H]2CC(=O)CCN2C)C(C)C)OC(C)=O)sc1C(C)C`, the growth is 35.5%.
As for `CC(C)[C@@H]1NC(=O)[C@]2(C)CSC(=N2)c2csc(n2)CNC(=O)C[C@@H](/C=C/CCS)OC1=O`, the growth was 25%.
Next, `CCOC(=O)[C@@H](C)C[C@H](Cc1ccccc1)NC(=O)c1nc([C@@H](C[C@H](C(C)C)N(C)C(=O)[C@@H](NC(=O)[C@H]2CCCCN2C)C(C)C)OC(C)=O)sc1CCOCc1ccccc1`: 6.59% (active); `O=C1NC(=O)C(=Cc2ccc(OCCCCC3CCCCC3)c(Cl)c2)C(=O)N1`: 98.8%.
Next, `CCC1(C)CC(CCNCc2ccccc2O)(c2ccc(C)cc2)CCO1` (stereo not given): 100%.
For the compound `NC(=Nc1ccccc1)N[N+](=O)[O-]`, the growth is 91.4%.
Next, `C[C@]12CC[C@H]3[C@@H](CC4SC(N)=NC45C/C(=N/NC(N)=O)CC[C@]35C)[C@@H]1CCC2=O` (stereo not given in full): 72.9%; `CN1CC(=O)N(O)C1(C)c1cccnc1` (stereo not given): 95.6%.
Next, `CC(C)CCC1(CCCl)C(=O)NC(=O)NC1=O`: 101%; `CCn1cnc2c(Nc3cccc(Cl)c3)nc(N[C@@H]3CCCC[C@@H]3N)nc21`: 3.37% (active).
Next, `CCN(CCO)C(Cc1ccccc1)c1ccccc1` (stereo not given): 93%; `Cc1cc(-c2nc3cc(F)ccc3[se]2)cc(F)c1N`: 51.2%.
